Sampled rows, rich in hits. Any-hit rate of the full collection: about 5.8%.
RORgamma inh: ROR gamma (mouse) transcription inhibition; Drosophila S2 Gal4-RORgamma UAS-luciferase reporter, 20 h; P51450; hit rate 5.4% among 310,000; Potency, µM (titrated, usually from 53.6 µM), hits mostly inhibitors; also: nearly all actives have a fitted effect of over 60% in size
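ROR gamma transcriptional activity was tracked as Gal4-UAS luciferase output in stably transfected Drosophila Schneider cells, with compound added 1 hr before 700 uM copper sulfate induction and a 20 hr ambient-temperature incubation.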
uPA surface inh: inhibitors of cell surface uPA generation; cell surface uPA generation assay, qHTS; Potency, µM (titrated, usually from 38.3 µM), most hits filed as inhibitors; hit rate 0.31% among 330,000; active = well fitted inhibition curve with a large enough effect; inconclusive = small, poorly fitted or top-dose-only effect; inactive = no such curve, though single readings can be large or run the other way; tested in mouse RAW 264.7 cells; also: nearly all actives have a fitted effect of over 55% in size
TRPV1 potentiator: potentiators of human vanilloid receptor 1 (TRPV1) | AID 540277 | hit rate 0.02% among 320,000 | potentiation, % at 8.33 µM | TRPV1-expressing cells, Fluo-8 calcium influx, capsaicin EC20 potentiation; in the data active = potentiation above about 80%; inconclusive = between about 30% and that limit
Target sequence (Q8NER1 whole entry, looked up): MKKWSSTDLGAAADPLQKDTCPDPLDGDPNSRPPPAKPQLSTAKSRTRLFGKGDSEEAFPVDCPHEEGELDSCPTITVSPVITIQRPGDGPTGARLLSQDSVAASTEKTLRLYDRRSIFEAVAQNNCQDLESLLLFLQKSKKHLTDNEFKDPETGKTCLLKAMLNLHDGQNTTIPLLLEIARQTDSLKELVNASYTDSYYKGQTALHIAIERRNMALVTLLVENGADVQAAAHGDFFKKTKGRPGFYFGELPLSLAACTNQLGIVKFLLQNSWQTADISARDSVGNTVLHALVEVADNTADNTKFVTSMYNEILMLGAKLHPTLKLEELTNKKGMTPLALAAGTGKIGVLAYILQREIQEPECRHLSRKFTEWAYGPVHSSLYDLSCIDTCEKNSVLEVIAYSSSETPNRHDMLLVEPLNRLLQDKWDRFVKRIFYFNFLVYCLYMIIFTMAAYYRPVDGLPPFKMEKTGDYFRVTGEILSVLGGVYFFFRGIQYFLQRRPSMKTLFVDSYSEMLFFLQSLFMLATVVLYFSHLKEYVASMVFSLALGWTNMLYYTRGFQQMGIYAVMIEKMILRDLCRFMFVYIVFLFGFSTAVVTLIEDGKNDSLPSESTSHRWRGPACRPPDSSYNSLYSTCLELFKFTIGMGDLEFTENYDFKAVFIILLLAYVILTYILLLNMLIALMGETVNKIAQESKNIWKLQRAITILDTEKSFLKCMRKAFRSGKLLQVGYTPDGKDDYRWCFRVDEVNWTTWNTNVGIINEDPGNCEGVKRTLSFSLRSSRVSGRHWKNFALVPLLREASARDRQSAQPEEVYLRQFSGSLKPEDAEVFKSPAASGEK
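TRPV1-expressing cells were cultured overnight at 35.5C and loaded with Fluo-8 calcium dye for 40 to 90 min at room temperature. After a 10 s baseline, compound was added and calcium influx was read kinetically for 3 min (ex 480/em 520 nm).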
Gal4-VP16 FLuc: Gal4-VP16 reporter inhibition counter-screen; Drosophila S2 Gal4-VP16 UAS-luciferase, luminescence, 20 h; hit rate 3.5% among 310,000; Potency, µM (titrated, usually from 53.6 µM), hits mostly inhibitors;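 also: Gal4-VP16 expression switched on by copper sulfate through the metallothionein promoter; nearly all actives have a fitted effect of over 50% in size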
TRPV1 agonist: activates the human vanilloid receptor TRPV1 | Q8NER1 | TRPV1-expressing cells, Fluo-8 calcium influx, agonist mode | activation, % at 8.33 µM | hit rate 0.19% among 320,000 | AID 540275; in the data active = activation above about 80%; inconclusive = between about 30% and that limit
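Cells expressing TRPV1 were dye-loaded with Fluo-8 and read kinetically: 10 s baseline, 3 min after compound (agonist portion), then 2 min after EC20 capsaicin (allosteric enhancer portion). Calcium-bound dye fluorescence at 480/520 nm.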
Each line names hits and unclear results; the compound was inactive in the other large screens. Unless noted, calls follow the shape of the dose curve; as a rule, active = well fitted curve in the direction sought with a large enough effect; inconclusive = small, poorly fitted or top-dose-only effect, or another doubt; inactive = no such curve, though single readings can be large; an effect the other way counts as inactive or inconclusive.

CC(C)(C)NC(=O)CN(C(=O)C(=O)Nc1ccc2c(c1)OCCO2)N1CCOCC1	none
CCc1cc2c(=O)c(-c3nc4ccccc4n3C)c(COCC(=O)O)oc2cc1OC(=O)C(C)(C)C	RORgamma inh 4.5µM (no result: uPA surface inh)
Oc1ccc(/C=N/Nc2nc(-c3cccnc3)nc3ccccc23)c(O)c1	RORgamma inh inconclusive, Gal4-VP16 FLuc 11µM
CC(C)NC(=S)N/N=C/c1ccc(C(C)(C)C)cc1	RORgamma inh 0.5µM, Gal4-VP16 FLuc 2.2µM
O=C(/C=C/Nc1ccc(Br)cc1F)c1ccccc1	RORgamma inh 4µM, Gal4-VP16 FLuc 5.6µM
COC(=O)c1[nH]c2ccc(C)cc2c1NC(=O)CN1CCN(c2ccccc2)CC1	RORgamma inh inconclusive, Gal4-VP16 FLuc 11µM, TRPV1 agonist inconclusive
O=[N+]([O-])c1cc(/C=N/Nc2nc3ccccc3[nH]2)c(O)cc1O	RORgamma inh 3.5µM, Gal4-VP16 FLuc 3.2µM
O=C(CCCN1C(=O)/C(=C/c2ccccc2Cl)SC1=S)NNC(=O)c1ccccc1	RORgamma inh 3.2µM, uPA surface inh inconclusive, TRPV1 potentiator inconclusive, Gal4-VP16 FLuc 7.1µM
S=c1[nH]nc(-c2cccc3ccccc23)n1-c1cccnc1	none
CC[C@H]1[C@@H]2C=C[C@@H]3[C@H]4C/C=C\C(=O)NCCC[C@@H]5NC(=O)C(=C5O)C(=O)CC[C@@H]4C[C@@H]3[C@H]2C[C@H]1C	RORgamma inh 2.2µM (no result: uPA surface inh, TRPV1 potentiator, TRPV1 agonist)
CCCCOc1ccccc1NC(=O)CC1Nc2ccccc2NC1=O (stereo not drawn)	RORgamma inh 10µM, TRPV1 potentiator inconclusive, Gal4-VP16 FLuc inconclusive
CC(C)(C)c1ccc(C(=O)O/N=C(\N)c2ccccc2)cc1	RORgamma inh 1.12µM, Gal4-VP16 FLuc 6.31µM, TRPV1 agonist inconclusive
Nc1n[nH]c2c1C1(CCCC1)Cc1ccccc1-2	RORgamma inh inconclusive, TRPV1 potentiator inconclusive
CN=c1scc(C)n1/N=C/c1ccc2c(c1)OCO2	RORgamma inh inconclusive, Gal4-VP16 FLuc inconclusive
O=C(CCCOc1ccc(Cl)cc1)N1CCCCC1	TRPV1 agonist 90
CCC1CCCCN1C(=O)COc1c(Br)cc(Br)c2cccnc12 (stereo not drawn)	RORgamma inh 13µM, Gal4-VP16 FLuc inconclusive
O=c1c2cc(Br)ccc2[nH]c(=S)n1Cc1ccccc1	RORgamma inh 2.5µM, Gal4-VP16 FLuc 3.5µM, TRPV1 agonist inconclusive
COc1ccc(Cl)cc1NC(=O)CNC(c1ccccc1)c1ccccc1	RORgamma inh inconclusive, Gal4-VP16 FLuc 2.5µM, TRPV1 agonist inconclusive
CCOCCCNC(=O)C(c1ccccc1)N(Cc1ccc2c(c1)OCO2)C(=O)c1ccccc1O (stereo not drawn)	none
CC(C)CN(C(=O)COC(=O)COc1ccc2c(c1)CCC2)c1c(N)n(Cc2ccccc2)c(=O)[nH]c1=O	none (no result: RORgamma inh, Gal4-VP16 FLuc)
CC(C)[C@@H](CO)NC(=O)c1ccc2c3n(nc2c1)-c1ccccc1CO3	RORgamma inh inconclusive, uPA surface inh 1.3µM, Gal4-VP16 FLuc inconclusive
Cc1cccc(NC(=S)N/N=C/c2ccc(Cl)c([N+](=O)[O-])c2)c1	RORgamma inh 1.58µM, Gal4-VP16 FLuc 3.98µM
Cc1cc(C)c(S(=O)(=O)N2CCOC2CNC(=O)C(=O)NCc2ccncc2)c(C)c1 (stereo not drawn)	none
CCOC(=O)c1ccc(NC(=O)CN2CCN(CCN=CC3=C(O)CC(C)(C)CC3=O)CC2)cc1	none
CN(C)C(CNC(=O)c1c(F)cccc1Cl)c1ccco1 (stereo not drawn)	none
CCC1CC=CC2C1C(=O)N(Cc1ccccc1)C2c1ccc(OC)c(Cl)c1 (stereo not drawn)	Gal4-VP16 FLuc inconclusive (no result: uPA surface inh, TRPV1 potentiator, TRPV1 agonist)
COc1cc(/C=C2/C(=N)N3C=CSC3=NC2=O)ccc1OCCCOc1c(C)cccc1C	RORgamma inh 11.2µM, Gal4-VP16 FLuc inconclusive
Cc1c(NC(=S)N/N=C/c2ccc([N+](=O)[O-])cc2O)c(=O)n(-c2ccccc2)n1C	none
CC(OC(=O)CCc1nc2ccccc2c(=O)[nH]1)C(=O)c1ccc(C(C)(C)C)cc1 (stereo not drawn)	RORgamma inh inconclusive, Gal4-VP16 FLuc 5.62µM
O=C(CCCc1ccc(-c2ccccc2F)cc1)Nc1ccc(O)cc1	RORgamma inh 1.58µM, Gal4-VP16 FLuc 4.47µM (no result: uPA surface inh, TRPV1 potentiator, TRPV1 agonist)
O=C(Nc1ncc(Cc2ccc(SC(F)F)cc2)s1)c1ccccc1	RORgamma inh 13µM, Gal4-VP16 FLuc 20µM, TRPV1 agonist inconclusive
Cc1ccc(S(=O)(=O)N/N=C/c2ccc(O)cc2O)cc1[N+](=O)[O-]	Gal4-VP16 FLuc inconclusive
O=C(N/N=C/c1c[nH]c2ccccc12)c1ccccc1	uPA surface inh inconclusive (no result: RORgamma inh, Gal4-VP16 FLuc)
COc1cccc(/C=N/NC(=O)N/N=C/c2cccc(OC)c2O)c1O	none
CC(C)(C)NC(=O)C(c1cccs1)N(Cc1ccc(F)cc1)C(=O)c1csnn1 (stereo not drawn)	none
CCOC(=O)N/N=C1/C[C@@H](O)[C@@H](O)[C@@H]2[C@@H]3C(=O)N([C@@H](C)c4ccccc4)C(=O)[C@H]3CC[C@@H]12	none (no result: uPA surface inh, TRPV1 potentiator, TRPV1 agonist)
CC1=NN(c2ccccc2)C(=O)/C1=C/N(C)C	none
O=C(Nc1cnc2ccccn2c1=O)c1ccc(Cl)cc1Cl	RORgamma inh 2.5µM, Gal4-VP16 FLuc inconclusive
NC(=O)Cn1c(=O)n(C2CCCCC2)c(=O)c2c3c(sc21)CCCCC3	none
Cc1cc(-c2nnc(SCC(=O)Nc3nc(-c4ccc(Cl)cc4)cs3)o2)no1	RORgamma inh 14.1µM, Gal4-VP16 FLuc inconclusive
S=c1[nH]nc(Cc2n[nH]c(=S)n2-c2ccccc2)n1-c1ccccc1	none

From PubChem BioAssay
